From PubChem BioAssay (NCI)
Where “and” joins values, the source holds several entries; their conditions need not be identical. Equal entries are not always repeated. About 83,000 compounds went through this panel and 20% of them were active in at least one assay; those are over-represented in the sample as a whole.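 Testing used 96-well plates and a 48-hour single-concentration exposure. Example: -40 means 40% of the starting cells died.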 Calls of active or inactive are those of the source. Rule for the calls: active = growth percent below 10; inactive = the rest.

How the values were obtained:
Assay in all cases: NCI-60 one-dose screen, 48 h (100 = growth as untreated, 0 = no growth, -100 = all killed)
Details in all cases: 10 µM unless noted
NCI-H23 lung = tested on: NCI-H23 lung
NCI-H226 lung = tested on: NCI-H226 lung
NCI-H322M lung = tested on: NCI-H322M lung
HOP-62 NSCLC = tested on: HOP-62 NSCLC
HOP-92 NSCLC = tested on: HOP-92 NSCLC
NCI-H522 lung = tested on: NCI-H522 lung
A549/ATCC NSCLC = tested on: A549/ATCC NSCLC
786-0 renal = tested on: 786-0 renal
COLO 205 colon = tested on: COLO 205 colon
DU-145 prostate = tested on: DU-145 prostate
K-562 leukemia = tested on: K-562 leukemia
MALME-3M melanoma = tested on: MALME-3M melanoma
MDA-MB-231 breast = tested on: MDA-MB-231 breast
RXF 393 renal = tested on: RXF 393 renal
SF-268 CNS = tested on: SF-268 CNS
SF-295 CNS = tested on: SF-295 CNS
SF-539 CNS = tested on: SF-539 CNS
UACC-257 melanoma = tested on: UACC-257 melanoma
M14 melanoma = tested on: M14 melanoma
NCI-H460 lung = tested on: NCI-H460 lung

Measured: growth

NC(=O)NO
inactive: NCI-H23 lung 102% and 62.3% | NCI-H226 lung 106% and 74.1% | NCI-H322M lung 107% and 77.1% | HOP-62 NSCLC 109% and 73.2% | HOP-92 NSCLC 101% and 60.6% | NCI-H522 lung 98.7% and 82.7% | A549/ATCC NSCLC 94.8% and 53.4% | 786-0 renal 103% and 59.7% | COLO 205 colon 118% and 87.4% | DU-145 prostate 110% and 56.7% | K-562 leukemia 113% and 77% | MALME-3M melanoma 102% and 57.8% | MDA-MB-231 breast 98.8% and 84.4% | RXF 393 renal 116% and 25.5% | SF-268 CNS 102% and 70.4% | SF-295 CNS 99.4% and 50.3% | SF-539 CNS 104% and 47.4% | UACC-257 melanoma 102% and 44% | M14 melanoma 104%

Cn1c(=O)c2[nH]c(CCCCCCCCc3nc4ccccc4[nH]3)nc2n(C)c1=O
inactive: NCI-H23 lung 47.4% and 55.2% | NCI-H226 lung 58.1% and 66.3% | NCI-H322M lung 87.3% and 99.6% | HOP-62 NSCLC 57% and 49.2% | HOP-92 NSCLC 60.4% | NCI-H522 lung 72.8% | A549/ATCC NSCLC 67.4% and 70.1% | 786-0 renal 73.1% and 75.1% | COLO 205 colon 88% and 99.6% | DU-145 prostate 91.2% and 82.7% | K-562 leukemia 30.9% | MALME-3M melanoma 71.9% | MDA-MB-231 breast 77% and 60.9% | RXF 393 renal 87.9% and 101% | SF-268 CNS 83.5% and 98.3% | SF-295 CNS 34.8% and 35.9% | SF-539 CNS 78.2% and 74.8% | UACC-257 melanoma 39.7% and 72% | M14 melanoma 80.7% and 80.8%

Clc1nc(Oc2ccccc2)nc(-c2cn(-c3ccccc3)c3ccccc23)n1
active: HOP-92 NSCLC -40.8%
inactive: NCI-H23 lung 14.5% | NCI-H226 lung 80.2% | NCI-H322M lung 93.5% | HOP-62 NSCLC 101% | NCI-H460 lung 97.2% | NCI-H522 lung 111% | 786-0 renal 101% | DU-145 prostate 76.7% | K-562 leukemia 36.9% | MALME-3M melanoma 85.7% | MDA-MB-231 breast 40% | RXF 393 renal 42.9% | SF-268 CNS 28.3% | SF-295 CNS 86.2% | SF-539 CNS 91.1% | UACC-257 melanoma 93.6% | M14 melanoma 71.1%

CCN(CC)CCCC(C)N(Cc1ccccc1)CC(O)c1ccc(Cl)cc1 (centres undefined)
inactive: NCI-H23 lung 106% and 101% | NCI-H226 lung 98.9% and 110% | NCI-H322M lung 114% and 98% | HOP-62 NSCLC 97.3% and 92.8% | NCI-H460 lung 101% and 116% | HOP-92 NSCLC 71.7% and 95.2% | NCI-H522 lung 107% and 89.8% | 786-0 renal 108% and 96.8% | COLO 205 colon 103% and 111% | DU-145 prostate 109% and 106% | K-562 leukemia 100% and 106% | MALME-3M melanoma 103% | MDA-MB-231 breast 114% and 105% | RXF 393 renal 101% and 106% | SF-268 CNS 102% and 100% | SF-295 CNS 103% and 96% | SF-539 CNS 111% and 95.9% | UACC-257 melanoma 102% and 105% | M14 melanoma 109% and 104%

COc1ccc(CCN(C)CCCC(C#N)(c2ccc(OC)c(OC)c2)C(C)C)cc1OC (centres undefined)
inactive: NCI-H23 lung 86.9% and 106% and 86.1% | NCI-H226 lung 113% and 102% and 101% | NCI-H322M lung 96.4% and 91.3% | HOP-62 NSCLC 90.8% and 86.4% | NCI-H460 lung 95.5% and 111% and 102% | HOP-92 NSCLC 81.2% | NCI-H522 lung 98.8% and 91.6% | 786-0 renal 93.7% and 88.8% and 107% | COLO 205 colon 100% and 109% and 101% | DU-145 prostate 103% and 96.6% | K-562 leukemia 72.5% and 95.2% | MALME-3M melanoma 93.8% and 102% and 89.6% | MDA-MB-231 breast 85.2% and 95.4% and 99.3% | RXF 393 renal 103% and 96.2% and 96.3% | SF-268 CNS 97.4% and 103% and 96.2% | SF-295 CNS 74.7% and 67.2% and 100% | SF-539 CNS 107% and 87.8% and 110% | UACC-257 melanoma 91.8% and 96.1% and 89.5% | M14 melanoma 102% and 86.1% and 94.2%

CC[N+](CC)(CC(=O)Nc1c(C)cccc1C)Cc1ccccc1
inactive: NCI-H23 lung 85.4% and 99.4% | NCI-H226 lung 87% and 97.8% | NCI-H322M lung 110% and 93.8% | HOP-62 NSCLC 85.2% and 93.2% | NCI-H460 lung 100% and 101% | HOP-92 NSCLC 112% and 90.7% | NCI-H522 lung 92% | 786-0 renal 103% | COLO 205 colon 103% | DU-145 prostate 101% | K-562 leukemia 94.7% | MALME-3M melanoma 96.3% and 89.9% | MDA-MB-231 breast 75.7% and 97.2% | RXF 393 renal 92.8% and 106% | SF-268 CNS 91.9% and 104% | SF-295 CNS 104% and 101% | SF-539 CNS 111% and 102% | UACC-257 melanoma 92.2% | M14 melanoma 95.3% and 100%

Nc1ccc2ccc(N)cc2c1
inactive: NCI-H23 lung 69.7% | NCI-H226 lung 95.7% | NCI-H322M lung 69.1% | HOP-62 NSCLC 86% | NCI-H460 lung 91.7% | HOP-92 NSCLC 101% | A549/ATCC NSCLC 82.5% | 786-0 renal 94.3% | COLO 205 colon 89.6% | DU-145 prostate 96.1% | K-562 leukemia 57.3% | MALME-3M melanoma 33.1% | MDA-MB-231 breast 62.1% | RXF 393 renal 88.1% | SF-268 CNS 84.3% | SF-295 CNS 72.1% | SF-539 CNS 107% | M14 melanoma 84.1%

c1ccc2c(CC3=NCCN3)cccc2c1
inactive: NCI-H23 lung 96.3% and 98.5% | NCI-H226 lung 91.4% and 100% | NCI-H322M lung 98.1% and 115% | HOP-62 NSCLC 112% and 98.8% | HOP-92 NSCLC 82.3% and 87.7% | NCI-H522 lung 103% and 90% | A549/ATCC NSCLC 97.6% and 93.8% | 786-0 renal 98.3% and 99.9% | COLO 205 colon 113% and 112% | DU-145 prostate 123% and 114% | K-562 leukemia 115% and 107% | MALME-3M melanoma 104% and 113% | MDA-MB-231 breast 105% and 109% | RXF 393 renal 105% and 102% | SF-268 CNS 114% and 109% | SF-295 CNS 94.3% and 100% | SF-539 CNS 102% and 95.8% | UACC-257 melanoma 101% and 97.1% | M14 melanoma 97.1% and 99.3%

CCN(CC)CCOc1ccc(/C=N/Nc2nc3c([nH]2)c(=O)n(C)c(=O)n3C)cc1
inactive: NCI-H23 lung 89.8% and 103% | NCI-H226 lung 102% and 101% | NCI-H322M lung 109% and 94.1% | HOP-62 NSCLC 103% and 108% | HOP-92 NSCLC 94.6% | NCI-H522 lung 84.8% and 93.3% | A549/ATCC NSCLC 104% and 110% | 786-0 renal 91.7% and 107% | COLO 205 colon 112% and 111% | DU-145 prostate 115% and 108% | K-562 leukemia 109% and 103% | MALME-3M melanoma 96.6% and 82.1% | MDA-MB-231 breast 103% and 87.4% | RXF 393 renal 114% and 122% | SF-268 CNS 111% and 102% | SF-295 CNS 113% and 98.7% | SF-539 CNS 97.2% and 95.5% | UACC-257 melanoma 102% and 108% | M14 melanoma 96.7% and 97.6%
